According to PubChem BioAssay (NCATS):
Values joined by “and” are separate entries in the source; they are usually repeats but may differ in a detail not shown here. Identical values can stand only once. Inconclusive results are not listed. A call without a number means that no potency is given here. Some compounds were tested as several samples or in several runs, with calls that do not always agree. Active and inactive are the calls of the source. Unless noted, calls come from the whole dose curve; as a rule, active = well fitted curve in the direction sought with a large enough effect; inconclusive = small, poorly fitted or top-dose-only effect, or another doubt; inactive = no such curve, though single readings can be large; an effect the other way counts as inactive or inconclusive.

Key:
[1] = P-glycoprotein substrates identified in KB-8-5-11 adenocarcinoma cell line, qHTS therapeutic library screen (AID 1346987); note: nearly all actives have a fitted effect of over 65% in size; note: potency is the fitted concentration of half-maximal effect
In short: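 In this qHTS, P-gp-rich KB-8-5-11 cells received library compounds across a concentration range. Viability was quantified by luminescence after 72 h at 37 degree C.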

[2] = NS1 protein of Zika virus - qHTS assay to identify small molecule inhibitors in human HEK 293 cells (AID 1347053); note: nearly all actives have a fitted effect of over 55% in size; note: potency is the fitted concentration of half-maximal effect
In short: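 In this cell-based screen, HEK 293 cultures received compound for one hour before Zika MR766 at MOI = 0.5. NS1 was quantified 24 hours later by TR-FRET, normalized to virus-free wells and infected wells.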

[3] = qHTS of pediatric cancer cell lines to identify multiple opportunities for drug repurposing: Primary screen for TC32 cells (AID 1347089); note: nearly all actives have a fitted effect of over 60% in size; note: potency is the fitted concentration of half-maximal effect
In short: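 Luminescent CellTiter-Glo read-out of metabolically active TC32 cells after 48 h compound exposure. Primary: MIPE 11-point, 0.78 nM–46 µM; NPC 8-point, 0.59 nM–46 µM. Confirmatory: 11-point dilutions.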

[4] = target: Atrial natriuretic peptide receptor 1 (Homo sapiens) (UniProt P16066); assay: Natriuretic polypeptide receptor (hNpr1) antagonism - Pilot screen (AID 1347049; calls by dose curve;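 note: HEK293 cells with hNpr1 and GloSensor cGMP luciferase stimulated by 0.1 nM hNppA; agonist-evoked cGMP luminescence read 20 min after hNppA addition; series mostly up to about 58 µM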)
In short: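 Cells expressing receptor plus cGMP biosensor are seeded and incubated overnight at 37C, then loaded with GloSensor reagent (2% final) at room temperature for 2 h. Library compounds go on for 30 min. A pre-read precedes agonist (hNppA, 0.1 nM final) and a 20-min readout.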

[5] = target: Parathyroid hormone/parathyroid hormone-related peptide receptor (Homo sapiens) (UniProt Q03431); assay: qHTS for PTHR1 Agonists: Optimization Screen against the NCGC LOPAC library (AID 1347079);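 note: GloSensor cAMP luminescence in HEK-293 GP2 cells expressing human PTHR1 with IBMX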
In short: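 Signal increase flags agonism. GP2 cells, derived from HEK-293, express human PTHR1 and a GloSensor cAMP construct.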

Sequence of Parathyroid hormone/parathyroid hormone-related peptide receptor (Homo sapiens) (Q03431 whole entry, looked up): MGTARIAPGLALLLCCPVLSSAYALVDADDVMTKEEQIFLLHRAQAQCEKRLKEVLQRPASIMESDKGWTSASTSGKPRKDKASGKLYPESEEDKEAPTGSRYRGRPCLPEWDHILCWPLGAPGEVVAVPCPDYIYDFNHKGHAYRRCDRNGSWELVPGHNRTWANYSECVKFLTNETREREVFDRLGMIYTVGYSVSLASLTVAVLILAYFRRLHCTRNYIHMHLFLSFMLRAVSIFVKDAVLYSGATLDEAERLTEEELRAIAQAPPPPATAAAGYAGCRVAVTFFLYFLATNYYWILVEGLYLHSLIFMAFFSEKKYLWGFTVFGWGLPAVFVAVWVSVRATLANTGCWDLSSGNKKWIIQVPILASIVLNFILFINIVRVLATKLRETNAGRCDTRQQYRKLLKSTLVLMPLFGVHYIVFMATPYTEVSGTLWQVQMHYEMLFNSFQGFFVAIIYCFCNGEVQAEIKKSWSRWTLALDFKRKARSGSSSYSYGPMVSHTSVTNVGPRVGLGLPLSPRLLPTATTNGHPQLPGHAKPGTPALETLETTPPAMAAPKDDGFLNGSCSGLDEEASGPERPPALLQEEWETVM
Sequence of Atrial natriuretic peptide receptor 1 (Homo sapiens) (P16066 whole entry, looked up): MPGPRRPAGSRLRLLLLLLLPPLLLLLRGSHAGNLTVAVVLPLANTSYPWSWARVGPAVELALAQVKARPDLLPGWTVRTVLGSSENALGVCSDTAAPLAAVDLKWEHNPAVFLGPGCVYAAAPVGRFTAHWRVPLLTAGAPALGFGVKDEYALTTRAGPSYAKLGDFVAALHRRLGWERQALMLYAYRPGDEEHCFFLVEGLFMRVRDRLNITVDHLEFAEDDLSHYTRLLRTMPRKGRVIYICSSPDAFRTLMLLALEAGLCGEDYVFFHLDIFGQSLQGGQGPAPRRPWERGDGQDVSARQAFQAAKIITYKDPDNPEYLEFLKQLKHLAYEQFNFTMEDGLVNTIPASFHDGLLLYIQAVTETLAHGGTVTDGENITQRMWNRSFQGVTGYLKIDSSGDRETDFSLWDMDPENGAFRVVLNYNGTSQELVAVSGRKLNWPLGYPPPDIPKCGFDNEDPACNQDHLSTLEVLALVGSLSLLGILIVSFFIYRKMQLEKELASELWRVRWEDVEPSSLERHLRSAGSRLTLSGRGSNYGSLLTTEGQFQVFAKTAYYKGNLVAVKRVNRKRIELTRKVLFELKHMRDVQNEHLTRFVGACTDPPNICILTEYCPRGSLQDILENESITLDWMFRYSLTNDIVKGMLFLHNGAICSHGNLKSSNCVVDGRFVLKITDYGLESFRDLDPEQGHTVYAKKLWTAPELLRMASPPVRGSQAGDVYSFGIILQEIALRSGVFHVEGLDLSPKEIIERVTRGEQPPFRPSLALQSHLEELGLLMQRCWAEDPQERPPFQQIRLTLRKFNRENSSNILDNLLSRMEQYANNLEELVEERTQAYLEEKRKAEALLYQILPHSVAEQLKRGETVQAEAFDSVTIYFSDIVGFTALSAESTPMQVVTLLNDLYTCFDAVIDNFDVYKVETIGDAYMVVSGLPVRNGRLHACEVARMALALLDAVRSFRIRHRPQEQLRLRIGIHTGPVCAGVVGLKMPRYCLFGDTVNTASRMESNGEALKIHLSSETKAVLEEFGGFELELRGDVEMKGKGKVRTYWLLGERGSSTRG

Structure (SMILES): O=C1NC(=O)C(=Cc2ccc3nccnc3c2)S1
- Potency [1]: inactive
- Potency [2]: inactive
- Potency [3]: inactive

Structure (SMILES): CN1[C@@H]2CCC[C@@H]1CC(NC(=O)c1nn(C)c3ccccc13)C2 (some centres not stated)
- Potency [1]: inactive
- Potency [3]: inactive

Structure (SMILES): OC[C@H]1O[C@@H](n2cnc3c2NC=NC[C@@H]3O)C[C@H]1O
- Potency [1]: inactive
- Potency [3]: inactive

Structure (SMILES): COc1ncc(-c2ccc3nccc(-c4ccnnc4)c3c2)cc1NS(=O)(=O)c1ccc(F)cc1F
- Potency [1]: 2.96 µM (active) and 29.1 nM (active)
- Potency [2]: 0.0418 µM (active)
- Potency [3]: 0.0026 µM (active)

Structure (SMILES): COC(=O)N[C@H](C(=O)N1CCC[C@@H]1c1ncc(-c2ccc(-c3ccc(-c4cnc([C@@H]5CCCN5C(=O)[C@@H](NC(=O)OC)C(C)C)[nH]4)cc3)cc2)[nH]1)C(C)C
- Potency [1]: inactive
- Potency [3]: inactive

Structure (SMILES): O=C(OCC#CCSc1nnc(-c2cccc3ccccc23)o1)c1cc2ccccc2s1
- Potency [1]: inactive
- Potency [3]: inactive

Structure (SMILES): CO[C@H]1C[C@@H]2CC[C@@H](C)[C@@](O)(O2)C(=O)C(=O)N2CCCC[C@@H]2C(=O)O[C@H]([C@H](C)C[C@@H]2CC[C@H](OCCO)[C@H](OC)C2)CC(=O)[C@H](C)C=C(C)[C@@H](O)[C@@H](OC)C(=O)[C@H](C)C[C@H](C)C=CC=CC=C1C
- Potency [1]: 3.32 µM (active)
- Potency [3]: 3.3 µM (active)

Structure (SMILES): Cc1nnc(C(C)C)n1C1C[C@H]2CC[C@@H](C1)N2CC[C@H](NC(=O)C1CCC(F)(F)CC1)c1ccccc1 (some centres not stated)
- Potency [1]: inactive
- Potency [2]: inactive
- Potency [3]: inactive

Structure (SMILES): C[N+]1(C)[C@@H]2CC(OC(=O)[C@H](CO)c3ccccc3)C[C@H]1[C@H]1O[C@@H]12 (some centres not stated)
- Potency [1]: inactive
- Potency [2]: inactive
- Potency [3]: inactive

Structure (SMILES): COCCOc1nc(-c2ccc(Cl)c(Cl)c2)n(-c2ccc(NC(=O)CCl)cc2)n1
- Potency [1]: inactive and 14.6 µM (active)
- Potency [3]: inactive

Structure (SMILES): CC(C)C(=O)Oc1ccc(CO)cc1[C@H](CCN(C(C)C)C(C)C)c1ccccc1
- Potency [1]: inactive
- Potency [3]: inactive

Structure (SMILES): CN(C)Cc1ccc(-c2nc3cccc4c3n2CCNC4=O)cc1
- Potency [1]: inactive
- Potency [3]: inactive

Structure (SMILES): CCS(=O)(=O)N1CC(CC#N)(n2cc(-c3ncnc4[nH]ccc34)cn2)C1
- Potency [1]: inactive
- Potency [3]: inactive

Structure (SMILES): O=c1cc(-c2ccccc2)oc2cc(O)cc(O)c12
- Potency [1]: inactive
- Potency [3]: inactive

Structure (SMILES): COCCCCC(=NOCCN)c1ccc(C(F)(F)F)cc1
- Potency [1]: 20.9 µM (active)
- Potency [3]: inactive

Structure (SMILES): CC(C)OC(=O)C(C)(C)Oc1ccc(C(=O)c2ccc(Cl)cc2)cc1
- outcome [4]: inactive
- outcome [5]: inactive
- Potency [3]: inactive

Structure (SMILES): C=C1C(=O)OC2C=C(C)CCC=C(C)CCC12 (configuration not stated)
- Potency [1]: inactive
- Potency [3]: inactive

Structure (SMILES): CN(C[C@@H]1COCCO1)S(=O)(=O)Nc1ccc2ccc3ncc(-c4cnn(C)c4)cc3c(=O)c2c1
- Potency [1]: 18.7 µM (active) and 18.4 µM (active)
- Potency [3]: inactive

Structure (SMILES): C[C@H](NC(=O)c1sccc1OCc1ccc(Cl)cc1)c1ccccc1
- Potency [1]: 14.8 µM (active)
- Potency [3]: inactive

Structure (SMILES): O=C(O)[C@H]1O[C@H](Oc2cc3oc(-c4ccccc4)cc(=O)c3c(O)c2O)[C@H](O)[C@@H](O)[C@H]1O
- Potency [1]: inactive
- Potency [3]: inactive

Structure (SMILES): CC1CCC(C(=O)N(c2cc(C#CC(C)(C)C)sc2C(=O)O)C2CCC(O)CC2)CC1 (configuration not stated)
- Potency [1]: inactive
- Potency [3]: inactive
